Measurements taken from PubChem BioAssay (NCI).
The panel holds about 79,000 compounds, 15% with a hit somewhere; the sample as a whole holds those more often. A number with no mark means an inactive call. The source made the active and inactive calls. Cut-off read from the data, not from the text of the source: active = growth inhibition above about 70%; inactive = the rest.

Tests used:
[1] = NCI Yeast Anticancer Drug Screen. Data for the rad52 strain (AID 147);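 note: 0% = growth of vehicle-treated control cultures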; details: S. cerevisiae rad52 mutant growth inhibition, hits give high values
Procedure, shortened: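 Vehicle-treated cultures served as the reference for growth inhibition of compound-exposed yeast bearing a DNA repair mutation.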

[2] = NCI Yeast Anticancer Drug Screen. Data for the wt1 strain (AID 149);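 note: 0% = growth of vehicle-treated wt1 cultures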; details: S. cerevisiae wt1 strain (SPY 50644) growth inhibition, hits give high values
Procedure, shortened: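 Vehicle-normalised growth inhibition; strain wt1; compound exposure.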

[3] = NCI Yeast Anticancer Drug Screen. Data for the rad50EPP+ strain (AID 151);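 note: 0% = growth of vehicle-treated control cultures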; details: S. cerevisiae rad50 mutant strain, hits give high values
Procedure, shortened: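 In this screen, rad50EPP+ yeast were exposed to compounds. Growth inhibition was scored against vehicle-treated controls.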

[4] = NCI Yeast Anticancer Drug Screen. Data for the mgt1 strain (AID 153); details: S. cerevisiae mgt1 mutant growth inhibition, hits give high values
Procedure, shortened: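 mgt1 strain exposed; growth vs vehicle control recorded as inhibition.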

[5] = NCI Yeast Anticancer Drug Screen. Data for the rad50 strain (AID 155);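 note: 0% = growth of vehicle-only cultures of the same strain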; details: S. cerevisiae rad50 strain growth inhibition, hits give high values
Procedure, shortened: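 A DNA repair-deficient yeast mutant serves as the test organism; compound-induced growth inhibition is calculated against vehicle-treated cells.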

[6] = NCI Yeast Anticancer Drug Screen. Data for the mec2-1 strain (AID 157); details: S. cerevisiae mec2-1 strain, hits give high values
Procedure, shortened: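 Vehicle-treated cultures served as reference for growth inhibition of compound-exposed mec2-1 yeast.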

[7] = NCI Yeast Anticancer Drug Screen. Data for the rad14 strain (AID 159);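 note: 0% = growth of vehicle-treated control cultures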; details: S. cerevisiae rad14 strain growth inhibition, hits give high values
Procedure, shortened: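 Vehicle-treated cultures served as the baseline for growth inhibition of a DNA repair-mutant yeast strain exposed to each compound.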

[8] = NCI Yeast Anticancer Drug Screen. Data for the sgs1 mgt1 strain (AID 161);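 note: 0% = growth of cultures given vehicle only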; details: S. cerevisiae sgs1 mgt1 strain, hits give high values
Procedure, shortened: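 Read-out: growth inhibition vs vehicle controls. Cells: mutant yeast strain deficient in DNA damage repair.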

[9] = NCI Yeast Anticancer Drug Screen. Data for the CLN2oe strain (AID 163);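 note: 0% = growth of vehicle-only control cultures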; details: S. cerevisiae CLN2oe strain, hits give high values
Procedure, shortened: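 Inhibition relative to vehicle-treated yeast is reported. Cells: strain with genetic alteration in cell-cycle control, grown with compound.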

[10] = NCI Yeast Anticancer Drug Screen. Data for the cln2 rad14 strain (AID 165);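 note: 0% = growth equal to vehicle treated cultures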; details: S. cerevisiae cln2 rad14 strain, hits give high values
Procedure, shortened: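 Each compound was tested on cln2 rad14 yeast. Inhibition of growth was calculated against vehicle-exposed controls.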

[11] = NCI Yeast Anticancer Drug Screen. Data for the bub3 strain (AID 167); details: S. cerevisiae bub3 mutant strain, hits give high values
Procedure, shortened: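 Inhibition values come from growth of compound-treated mutant yeast normalised to vehicle-treated controls.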

[12] = NCI Yeast Anticancer Drug Screen. Data for the wt2 strain (AID 169);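 note: 0% = growth of vehicle-treated yeast cultures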; details: S. cerevisiae wt2 strain growth inhibition, hits give high values
Procedure, shortened: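 Inhibition of yeast growth was determined after compound treatment, normalised to controls receiving only vehicle.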

[13] = NCI Yeast Anticancer Drug Screen. Data for the mlh1 strain (AID 171);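 note: 0% = growth of vehicle-treated control cultures of the same strain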; details: S. cerevisiae mlh1 strain growth inhibition, hits give high values
Procedure, shortened: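 Vehicle-normalised growth inhibition of a repair- or checkpoint-altered yeast strain following compound treatment.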

[14] = NCI Yeast Anticancer Drug Screen. Data for the sgs1 strain (AID 173);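 note: 0% = growth of vehicle-only control cultures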; details: S. cerevisiae sgs1 mutant, hits give high values
Procedure, shortened: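 Screen format: yeast with repair or checkpoint alterations, compound exposure, growth read relative to vehicle.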

[15] = NCI Yeast Anticancer Drug Screen. Data for the mlh1 rad18 strain (AID 175); details: S. cerevisiae mlh1 rad18 strain growth inhibition, hits give high values
Procedure, shortened: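 Vehicle-treated cultures served as the reference for growth inhibition in a yeast strain carrying DNA damage repair alterations exposed to each compound.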

[16] = NCI Yeast Anticancer Drug Screen. Data for the rad18 strain (AID 177); details: S. cerevisiae rad18 mutant growth inhibition, hits give high values
Procedure, shortened: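 Test articles were incubated with altered yeast defective in DNA damage repair. Results are given as inhibition of growth versus vehicle.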

[17] = at 5.0 µM (retest, dose inferred, filed as 0.5)
[18] = at 50.0 µM (retest, dose inferred, filed as 5.0)

SMILES: CNC(=O)OCc1c(COC(=O)NC)c(C)n(-c2ccc(Br)cc2)c1C
- growth inhibition ([1]; at 1.2 µM): -7%
- growth inhibition ([1]; at 3.7 µM): -6%
- growth inhibition ([1]; at 11.0 µM): -8%
- growth inhibition ([1]; at 33.0 µM): 6%
- growth inhibition ([1]; at 100.0 µM): 87% (active)
- growth inhibition ([2]; at 1.2 µM): -41%
- growth inhibition ([2]; at 3.7 µM): -38%
- growth inhibition ([2]; at 11.0 µM): -37%
- growth inhibition ([2]; at 33.0 µM): -32%
- growth inhibition ([2]; at 100.0 µM): 98% (active)
- growth inhibition ([3]; at 1.2 µM): -25%
- growth inhibition ([3]; at 3.7 µM): -19%
- growth inhibition ([3]; at 11.0 µM): -24%
- growth inhibition ([3]; at 33.0 µM): -25%
- growth inhibition ([3]; at 100.0 µM): -3%
- growth inhibition ([4]; at 1.2 µM): -15%
- growth inhibition ([4]; at 3.7 µM): -17%
- growth inhibition ([4]; at 11.0 µM): -20%
- growth inhibition ([4]; at 33.0 µM): 14%
- growth inhibition ([4]; at 100.0 µM): 99% (active)
- growth inhibition ([5]; at 1.2 µM): -15%
- growth inhibition ([5]; at 3.7 µM): -27%
- growth inhibition [5, 17]: 27%
- growth inhibition ([5]; at 11.0 µM): -17%
- growth inhibition ([5]; at 33.0 µM): -2%
- growth inhibition [5, 18]: 46%
- growth inhibition ([5]; at 50.0 µM): 30.4%
- growth inhibition ([5]; at 100.0 µM): 91% (active)
- growth inhibition ([6]; at 1.2 µM): -37%
- growth inhibition ([6]; at 3.7 µM): -24%
- growth inhibition [6, 17]: 22%
- growth inhibition ([6]; at 11.0 µM): -23%
- growth inhibition ([6]; at 33.0 µM): -8%
- growth inhibition [6, 18]: 23%
- growth inhibition ([6]; at 50.0 µM): 13%
- growth inhibition ([6]; at 100.0 µM): 97% (active)
- growth inhibition ([7]; at 1.2 µM): -23%
- growth inhibition ([7]; at 3.7 µM): -16%
- growth inhibition ([7]; at 11.0 µM): -7%
- growth inhibition ([7]; at 33.0 µM): 73% (active)
- growth inhibition ([7]; at 100.0 µM): 98% (active)
- growth inhibition [8, 17]: 4%
- growth inhibition [8, 18]: -61%
- growth inhibition ([8]; at 50.0 µM): 78% (active)
- growth inhibition ([9]; at 1.2 µM): -7%
- growth inhibition ([9]; at 3.7 µM): 0%
- growth inhibition ([9]; at 11.0 µM): -1%
- growth inhibition ([9]; at 33.0 µM): -2%
- growth inhibition ([9]; at 100.0 µM): 69%
- growth inhibition [10, 17]: 10%
- growth inhibition [10, 18]: -81%
- growth inhibition ([10]; at 50.0 µM): 30%
- growth inhibition ([11]; at 1.2 µM): -29%
- growth inhibition ([11]; at 3.7 µM): -18%
- growth inhibition [11, 17]: 0%
- growth inhibition ([11]; at 11.0 µM): -18%
- growth inhibition ([11]; at 33.0 µM): 41%
- growth inhibition [11, 18]: -63%
- growth inhibition ([11]; at 50.0 µM): 85% (active)
- growth inhibition ([11]; at 100.0 µM): 98% (active)
- growth inhibition ([12]; at 1.2 µM): -28%
- growth inhibition ([12]; at 3.7 µM): -19%
- growth inhibition ([12]; at 11.0 µM): -19%
- growth inhibition ([12]; at 33.0 µM): -13%
- growth inhibition ([12]; at 100.0 µM): 96% (active)
- growth inhibition ([13]; at 1.2 µM): -26%
- growth inhibition ([13]; at 3.7 µM): -13%
- growth inhibition ([13]; at 11.0 µM): 9%
- growth inhibition ([13]; at 33.0 µM): 59%
- growth inhibition ([13]; at 100.0 µM): 97% (active)
- growth inhibition ([14]; at 1.2 µM): 15%
- growth inhibition ([14]; at 3.7 µM): 12%
- growth inhibition ([14]; at 11.0 µM): 19%
- growth inhibition ([14]; at 33.0 µM): 32%
- growth inhibition ([14]; at 100.0 µM): 96% (active)
- growth inhibition [15, 17]: 25%
- growth inhibition [15, 18]: 84% (active)
- growth inhibition ([15]; at 50.0 µM): 86.8% (active)
- growth inhibition ([16]; at 1.2 µM): -19%
- growth inhibition ([16]; at 3.7 µM): -12%
- growth inhibition ([16]; at 11.0 µM): -5%
- growth inhibition ([16]; at 33.0 µM): 43%
- growth inhibition ([16]; at 100.0 µM): 96% (active)

SMILES: O=c1cccccc1[O-].O=c1cccccc1[O-].O=c1cccccc1[O-].[Eu+3]
- growth inhibition ([1]; at 1.2 µM): 2%
- growth inhibition ([1]; at 3.7 µM): 3%
- growth inhibition ([1]; at 11.0 µM): 32%
- growth inhibition ([1]; at 33.0 µM): 97% (active)
- growth inhibition ([1]; at 100.0 µM): 97% (active)
- growth inhibition ([2]; at 1.2 µM): 6%
- growth inhibition ([2]; at 3.7 µM): 2%
- growth inhibition ([2]; at 11.0 µM): 14%
- growth inhibition ([2]; at 33.0 µM): 97% (active)
- growth inhibition ([2]; at 100.0 µM): 97% (active)
- growth inhibition ([3]; at 1.2 µM): 0%
- growth inhibition ([3]; at 3.7 µM): -1%
- growth inhibition ([3]; at 11.0 µM): 16%
- growth inhibition ([3]; at 33.0 µM): 95% (active)
- growth inhibition ([3]; at 100.0 µM): 96% (active)
- growth inhibition ([4]; at 1.2 µM): 13%
- growth inhibition ([4]; at 3.7 µM): 8%
- growth inhibition ([4]; at 11.0 µM): 14%
- growth inhibition ([4]; at 33.0 µM): 97% (active)
- growth inhibition ([4]; at 100.0 µM): 98% (active)
- growth inhibition ([5]; at 1.2 µM): 6%
- growth inhibition ([5]; at 3.7 µM): -29%
- growth inhibition [5, 17]: 38%
- growth inhibition ([5]; at 11.0 µM): 71% (active)
- growth inhibition ([5]; at 33.0 µM): 97% (active)
- growth inhibition [5, 18]: 38%
- growth inhibition ([5]; at 50.0 µM): 92.5% (active)
- growth inhibition ([5]; at 100.0 µM): 93% (active)
- growth inhibition ([6]; at 1.2 µM): -1%
- growth inhibition ([6]; at 3.7 µM): 2%
- growth inhibition [6, 17]: 26%
- growth inhibition ([6]; at 11.0 µM): 16%
- growth inhibition ([6]; at 33.0 µM): 90% (active)
- growth inhibition [6, 18]: 26%
- growth inhibition ([6]; at 50.0 µM): 91.7% (active)
- growth inhibition ([6]; at 100.0 µM): 98% (active)
- growth inhibition ([7]; at 1.2 µM): 3%
- growth inhibition ([7]; at 3.7 µM): 7%
- growth inhibition ([7]; at 11.0 µM): 25%
- growth inhibition ([7]; at 33.0 µM): 98% (active)
- growth inhibition ([7]; at 100.0 µM): 98% (active)
- growth inhibition [8, 17]: 65%
- growth inhibition [8, 18]: 65%
- growth inhibition ([8]; at 50.0 µM): 89.7% (active)
- growth inhibition ([9]; at 1.2 µM): 5%
- growth inhibition ([9]; at 3.7 µM): 11%
- growth inhibition ([9]; at 11.0 µM): 25%
- growth inhibition ([9]; at 33.0 µM): 92% (active)
- growth inhibition ([9]; at 100.0 µM): 98% (active)
- growth inhibition [10, 17]: 5%
- growth inhibition [10, 18]: 5%
- growth inhibition ([10]; at 50.0 µM): 86.7% (active)
- growth inhibition ([11]; at 1.2 µM): 1%
- growth inhibition ([11]; at 3.7 µM): 1%
- growth inhibition [11, 17]: 8%
- growth inhibition ([11]; at 11.0 µM): 2%
- growth inhibition ([11]; at 33.0 µM): 96% (active)
- growth inhibition [11, 18]: 8%
- growth inhibition ([11]; at 50.0 µM): 92.8% (active)
- growth inhibition ([11]; at 100.0 µM): 98% (active)
- growth inhibition ([12]; at 1.2 µM): 1%
- growth inhibition ([12]; at 3.7 µM): 3%
- growth inhibition ([12]; at 11.0 µM): 22%
- growth inhibition ([12]; at 33.0 µM): 99% (active)
- growth inhibition ([12]; at 100.0 µM): 98% (active)
- growth inhibition ([13]; at 1.2 µM): -4%
- growth inhibition ([13]; at 3.7 µM): -1%
- growth inhibition ([13]; at 11.0 µM): 13%
- growth inhibition ([13]; at 33.0 µM): 95% (active)
- growth inhibition ([13]; at 100.0 µM): 98% (active)
- growth inhibition ([14]; at 1.2 µM): 2%
- growth inhibition ([14]; at 3.7 µM): 1%
- growth inhibition ([14]; at 11.0 µM): 26%
- growth inhibition ([14]; at 33.0 µM): 98% (active)
- growth inhibition ([14]; at 100.0 µM): 98% (active)
- growth inhibition [15, 17]: 24%
- growth inhibition [15, 18]: 24%
- growth inhibition ([15]; at 50.0 µM): 89.8% (active)
- growth inhibition ([16]; at 1.2 µM): 3%
- growth inhibition ([16]; at 3.7 µM): 15%
- growth inhibition ([16]; at 11.0 µM): 42%
- growth inhibition ([16]; at 33.0 µM): 98% (active)
- growth inhibition ([16]; at 100.0 µM): 97% (active)
